Results as given in PubChem BioAssay (NCATS).
The other results are listed elsewhere or left out. Results filed as inconclusive are left out. Calls of active or inactive are those of the source. Calls follow the shape of the dose curve; as a rule, active = well fitted inhibition curve with a large enough effect; inconclusive = small, poorly fitted or top-dose-only effect; inactive = flat fitted curve, though single readings scatter.

assay: qHTS Assay for Inhibitors of Fructose-1,6-bisphosphate Aldolase from Giardia Lamblia: Coupling assay counterscreen confirmation (AID 2795); details: GAPDH coupling enzyme counterscreen, biochemical; series mostly up to 57.5 µM; activity change, negative = inhibition: at the top concentration; also: nearly all actives have a fitted effect of over 55% in size
Text: NIH Chemical Genomics Center [NCGC]
NIH Molecular Libraries Probe Production centers Network [MLPCN]
Assay Provider: Osnat Herzberg, University of Maryland
The objective of this project is to obtain compounds that inhibit Giardia lamblia growth. G. lamblia is a human pathogen which afflicts impoverished nations; it is the most common cause of outbreaks of diarrhea in the United States. During the course of our study of potential drug targets in Giardia, we have identified the Class II (Zn2+ functions in electrophilic catalysis) fructose-1,6-bisphosphate aldolase (FBPA) as an excellent candidate for drug targeting. FBPA is a key glycolytic pathway enzyme, essential for G. lamblia survival. The human FBPA belongs to the Class I aldolases, which have a different substrate binding site structure and a radically different catalytic mechanism (employing a lysine-Schiff base intermediate). Therefore, affinity-based or mechanism-based inhibitors of the Giardia FBPA are expected not to interfere with the catalytic function of the human FBPA.
A glyceraldehyde-3-phosphate dehydrogenase/triose phosphate isomerase/NAD/arsenate coupled assay was adapted to the 1536-well HTP format for use in the primary screen. This was done by coupling it to a diaphorase/resazurin/resorufin reaction that can be monitored by fluorescence (excitation, 544 nm; emission, 590 nm). Compounds identified in this screen will be further evaluated by coupling the glycerol-3-phosphate/triose phosphate isomerase/NADH assay to a phenazine methosulfate/tetranitroblue tetrazolium color reaction. False positives due to the dehydrogenases and diaphorase inhibition will be eliminated, and selectivity assay will triage inhibitors of mammalian triose phosphate isomerase and the Class I FBPA. G. lamblia FBPA inhibitors identified by the in vitro analyses will be examined for growth inhibition of Giardia trophozoites, and for cytotoxicity in human cells.
This assay specifically addresses whether activity observed in the primary screen (AID 2451) is related to inhibition of the coupling assay used, as opposed to inhibition of aldolase. Actives in this assay are considered inconclusive for activity against aldolase. Hits from the primary screen was run in this assay to confirm their inactivity against the coupling assay.
Step,Parameter,Value,Description
1,Coupling enzyme reagent,2 uL,glyceraldehyde-3-phosphate
2,Compound,23 nL,3.68 nM-57.5 uM final concentration
3,Time,10 min,RT Incubation
4,Substrate/detection Reagent,2 uL,Substrate + enzyme coupling system + AmpLite Red kit
5,Time,20 min,RT Incubation
6,Detector,525 nm/598 nm (Fluorescence),ViewLux Fluorescence Read (Read 1)
1,Medium-binding black solid-bottom Kalypsys plates. FRD or Kalypsys dispenser.
2,Compound Library (10 mM ,1:5 dilution). Pin-transferred for a [final] range of 3.68 nM-57.5 uM.
4,FRD or Kalypsys dispenser, 2 uL of reaction mixture. Bottle kept at 4C and covered in foil to protect from light.
6,ViewLux Protocol 1194; Excitation filter wheel A (525/20 Pol; BODIPY TMR FP), Emission filter wheel B (598/25 S; BODIPY TMR FP S).
Keywords: Fructose-bisphosphate aldolase, FBPA , Giardia lamblia , Giardia, HTS, Inhibitors
% is scaled to controls: 0 for no effect and ±100 for the full control effect.

Structure (SMILES) | activity change, negative = inhibition
O=[N+]([O-])c1cc([N+](=O)[O-])c2cccnc2c1O | -20.4% (inactive)
COC(=O)CC1=NN(c2nc(C)cc(C)n2)C(=O)C1 | -14.1% (inactive)
CCN1CCc2c(C#N)c(NCc3ccccc3)nc(NCCO)c2C1 | -5.96% (inactive)
Cc1cc(C)nc(N/N=C/c2ccc([N+](=O)[O-])o2)n1 | -22.2% (inactive)
Cc1nnc(SCC2=C(C(=O)O)N3C(=O)C(NC(=O)Cn4nc(C)c(Cl)c4C)C3SC2)s1 (stereo not given) | -0.591% (inactive)
O=C(CN1CCN(Cc2ccccc2)CC1)Nc1ccc(F)c(F)c1 | 6.58% (inactive)
Cc1cccc(-c2nnc(SCC(=O)O)n2Cc2ccccc2)c1 | 3.29% (inactive)
Cn1c(=O)[nH]c(=O)c2c1[nH]c(=S)n2Cc1ccccc1 | -18.7% (inactive)
O=C(CSc1cccc[n+]1[O-])c1ccc(-c2ccccc2)cc1 | 7.53% (inactive)
CNC(=S)N/N=C/c1ccc(N2CCOCC2)s1 | -21.6% (inactive)
Oc1ccc2ccccc2c1N=Nc1nccs1 | -14.6% (inactive)
Cc1ccc(OCCCCc2c(C)n[nH]c2C)cc1 | -1.86% (inactive)
COc1ccc(N=Nc2c(-c3ccc(OC)cc3)[nH]oc2=O)cc1 | 4.97% (inactive)
CC(C)(c1ccccc1)c1ccc(OCCN2CCCC2)cc1 | 1.71% (inactive)
O=C(Nc1nnc(-c2ccco2)o1)c1ccc(S(=O)(=O)N2CCOCC2)cc1 | 4.14% (inactive)
O=C(NC(=S)Nc1ncccn1)c1ccccc1Br | -4.28% (inactive)
CSc1n[nH]c(=S)n1N | 2.87% (inactive)
COc1ccc(OC)c(Nc2nc(-c3ccc(O)c(O)c3)cs2)c1 | -19.6% (inactive)
Cc1ccc(C(=O)Nc2nnc(C3=COCCO3)o2)cc1C | -8.14% (inactive)
Cc1cnc(NC(=O)c2ccccn2)s1 | -0.283% (inactive)

Structure (SMILES) | activity change, negative = inhibition
Clc1cccc(CN2COc3c(cc(Cl)c4cccnc34)C2)c1 | -14.9% (inactive)
CCN(CC(=O)NC(=O)NCc1ccccc1)Cc1nc2ccccc2c(=O)[nH]1 | 3.55% (inactive)
O=c1nc(N/N=C/c2ccco2)cn[nH]1 | 5.45% (inactive)
CN1C(=O)/C(=C\c2ccc(-c3ccccc3)o2)SC1=S | -6.29% (inactive)
COc1cc(CN2CCN(Cc3ccc(C)cc3)CC2)c([N+](=O)[O-])cc1OC | -0.157% (inactive)
Cc1ccc(S(=O)(=O)NNC(=S)NC(C)(C)C)cc1 | 5.83% (inactive)
COc1ccc(CN2CCN(Cc3ccc(OC)c(OC)c3OC)CC2)cc1 | -12.8% (inactive)
O=S(=O)(c1ccc(NC(=S)NN=C(C2CC2)C2CC2)cc1)N1CCOCC1 | 11.1% (inactive)
Oc1[nH]c2ccc(Br)cc2c1N=Nc1nn[nH]n1 | 7.05% (inactive)
Cc1cc(C)c2c(=O)[nH]c(SCC(=O)Nc3ccc(Br)cc3)nc2n1 | 13% (inactive)
O=C(Nc1ccccc1Cl)O/N=C(/c1ccccc1)c1ccccn1 | -0.579% (inactive)
CN(C)CCOc1ccc(Cl)cc1C(C)(C)C | -9.12% (inactive)
CC1CCCN(S(=O)(=O)c2ccc(C(=O)Nc3nnc(-c4ccncc4)o3)cc2)C1 (stereo not given) | -9.85% (inactive)
Cc1cccc(C)c1OCCN1CCOCC1 | -24.1% (inactive)
COc1ccc(C(=O)NC(=S)N2CCCCC2c2cccnc2)cc1OC (stereo not given) | 9.92% (inactive)
CCc1ccc2c(c1)C1(NN=C(c3ccccc3)S1)C(=O)N2 (stereo not given) | 5.94% (inactive)
CCN(CC(=O)Nc1ccc(S(=O)(=O)N2CCCC2)cc1)CC(=O)Nc1cccc(OC)c1 | 6.83% (inactive)
COc1ccc(Cl)cc1C(=O)NNC(=O)c1nc2nc(C)cc(C)n2n1 | 14.1% (inactive)
CCS(=O)(=O)c1cc([N+](=O)[O-])c(Sc2ccccc2N)s1 | 5.69% (inactive)
COCCN(C(=S)Nc1ccccc1OC)C1CCN(C(C)C)CC1 | 2.95% (inactive)
